According to PubChem BioAssay (NCI):
Compounds without any hit were thinned out: in the full panel of roughly 83,000, 20% have a hit.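 How to read the values: 0–100, growth inhibition (40 = 60% inhibited); 0, no net growth; -100 to 0, cell death (-40 = 40% of starting cells died; -100 = all dead).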 Unmarked numbers belong to inactive results. The source made the active and inactive calls. How the source made its calls: active means growth percent below 10; inactive means the rest.

Legend:
Test in all cases: NCI-60 one-dose screen, 48 h (100 = growth as untreated, 0 = no growth, -100 = all killed)
Conditions in all cases: 10 µM unless noted
[1] = tested on: SK-MEL-2 melanoma
[2] = tested on: EKVX NSCLC
[3] = tested on: SN12C renal
[4] = tested on: UO-31 renal
[5] = tested on: TK-10 renal
[6] = tested on: ACHN renal
[7] = tested on: CAKI-1 renal
[8] = tested on: A498 renal
[9] = tested on: CCRF-CEM leukemia
[10] = tested on: MOLT-4 leukemia

SMILES	growth [1] [%]	growth [2] [%]	growth [3] [%]	growth [4]	growth [5] [%]	growth [6]	growth [7]	growth [8]	growth [9]	growth [10]
CS(=O)(=O)N1CCN(Cc2cc3nc(-c4cccc5[nH]ncc45)nc(N4CCOCC4)c3s2)CC1 (tested in a mixture with another compound)	33.4	16.7	17	-12.9% (active)	20.5	12.2%	-1.96% (active)	-62.1% (active)	20.9%	8.77% (active)
Cc1ccc(C(=O)Cc2ccccc2)c(O)c1	101	99.4	94.8	86.4%	104	102%	95%	79.3%	112%	92.3%
c1ccc(-c2oc(-c3ccccc3)c3ccccc23)cc1	104	92.1	104	110%	114	104%	74.7%	98.9%	85.5%	95.7%
BrC1CC(Br)c2c1c1c(c3c2C(Br)CC3Br)C(Br)CC1Br (stereo not given)	115	101	109	39.9%	121	87.2%	94.5%	117%	114%	75.8%
NS(=O)(=O)c1ccc(-n2ncc3c(N/N=C/c4ccccc4)ncnc32)cc1	70.5	108	93	68.8%	93.6	94.7%	53.4%	111%	84.6%	71.4%
COP(=O)(OC)C(c1ccccc1)(c1ccccc1)c1ccccc1	101	101	97.7	113%	69	107%	83%	93%	84.3%	46.5%
CC(=O)OCC(=O)[C@@]1(O)CC[C@H]2[C@@H]3CCC4=CC(=O)CC[C@]4(C)[C@@]3(F)[C@@H](O)C[C@@]21C	104	88.8	84.2	82.5%	99.2	98.5%	115%	103%	71.7%	90.2%
N=C1c2nc3n(c2C(=O)c2nc4n(c21)CCCCC4)CCCCC3	118	103	106	83.6%	142	105%	95.1%	91.6%	104%	93.7%
COC(=O)C1=CCC(n2cnc3c(N)ncnc32)O1 (stereo not given)	94.5	101	103	91.5%	104	110%	75.1%	116%	98.8%	91.3%
Cn1ccnc1C(=O)/C=C/c1ccc(C(=O)Nc2nc3ccccc3[nH]2)cc1	85.4	62.3	51.7	28.3%	66.5	49.3%	18.6%	51.1%	15.4%	45.2%
O=Nc1c2cccnc2n2nnc3ccc(Cl)cc3c12	57.1	77.4	56.5	-37.4% (active)	16.5	-49.8% (active)	5.93% (active)	88.3%	-60.5% (active)	-54.3% (active)
C[C@H]1C(=O)N2c3ccccc3[C@@]3(O)C[C@@H](n4cnc5ccccc5c4=O)C(=O)N1[C@@H]23	19.2	103	120	86.5%	109	104%	99.2%	121%	95%	105%
Nc1ccccc1-c1ccn[nH]1	83.5	87	87.9	50.9%	119	70.5%	68.4%	103%	97.4%	98.7%
O=Cc1ccccc1C(=O)O	109	94	104	90%	93.2	103%	96%	109%	104%	98.6%
